# From PubChem BioAssay AID1259418 (Broad Institute, 2018)
# Hit rate of the full screen: of about 3,400 compounds, about 840 (25%) were called active. Inconclusive results (about 11%) are left out. The list is a sample of the results. Results with a measured potency or affinity are listed apart. A number with no mark means an inactive call.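 The calls were made as follows: active = fitted half-maximal concentration of signal decrease at or below twice the sample's top tested concentration; inconclusive = flat curve between -70 and -30 percent, or poor fit; inactive = flat within 30 percent, signal rise, or potency above limit.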
# Assay: inhibitors of Toxoplasma growth in IFN-γ-primed HeLa – cell-based, ME49Luc, luciferase, 72 h, dose response (AID 1259418)
# Details: T. gondii ME49Luc in IFN-y HeLa, hits give low values, -100% = high-dose IFN-γ control wells; at 19.5 µM unless noted
row,Compound,max activity
1,O=C(NCCc1csc(-c2ccccc2)n1)[C@H]1CCCN1C(=O)c1cccc(Cl)c1,-10.8% [at 0.35 µM]
2,Cc1cccc(-c2nc(Cn3nnc(-c4nc(-c5cccc(F)c5)no4)c3C)c(C)o2)c1,-7.79% [at 1.35 µM]
3,COc1ccccc1-c1nc(Cn2nnc(-c3nc(-c4ccccc4C)no3)c2C)c(C)o1,11.1% [at 0.16 µM]
4,COc1ccc(-c2nc(NCc3ccccc3Cl)c3ccccc3n2)cc1,7.56% [at 0.16 µM]
5,COc1ccccc1CNC(=O)CC1N=C2c3ccccc3N=C(SCC#N)N2C1=O (stereo not given),42.4% [at 10 µM]
6,COc1cc(OC)cc(-c2noc(-c3nnn(Cc4nc(-c5ccc(C)cc5)oc4C)c3C)n2)c1,10.5% [at 0.16 µM]
7,CC1CCCCN1C(=O)c1ccnn1-c1ccc2ccc(-c3ccccc3)cn12 (stereo not given),31.6%
8,Cc1ccc(NC(=O)N2CCN(Cc3nc(-c4ccccc4C)oc3C)CC2)cc1C,8.71% [at 0.68 µM]
9,COc1ccc(-c2nc(NCCCN3CCC(Cc4ccccc4)CC3)c3ccccc3n2)cc1,-19.1% [at 0.35 µM]
10,CCC(CN1CCOCC1)Nc1nc(-c2ccc(OC)cc2)nc2ccccc12 (stereo not given),27.4%
11,O=C(NCCc1c[nH]c2ccccc12)c1cc(-c2ccccn2)nc2ccccc12,15.3% [at 0.68 µM]
12,CCCc1ccc(S(=O)(=O)N2CCc3nc(-c4ccc(OCC)cc4)sc3C2)cc1,88.1%
13,Cc1ccc(CN2CC[C@H]3CO[C@@H](CNC(=O)C4CC4)[C@@H]3C2)cc1,18.5%
14,O=C1N(CC2CC2)CCC12CCCN(Cc1cncc(Cl)c1)CC2 (stereo not given),33.7%
15,COc1cccc(N(Cc2nc(-c3ccc(C)cc3)oc2C)S(=O)(=O)c2ccccc2)c1,-10.4% [at 10 µM]
16,COc1cccc(N(Cc2nc(-c3ccc(OC(C)C)cc3)oc2C)S(=O)(=O)c2ccccc2)c1,4.32% [at 10 µM]
17,COc1ccc(CNC(=O)CC2N=C3c4ccccc4N=C(SCc4cc(=O)n5ccccc5n4)N3C2=O)cc1 (stereo not given),19.7% [at 2.6 µM]
18,CCOC(=O)c1c(C)[nH]c(-c2ccccc2)c1-c1ccccc1,20.8% [at 10 µM]
19,CCc1ccc(NC(=O)Nc2ccc(-c3nc(-c4ccc(C)cc4)co3)cc2)cc1,11.2% [at 0.16 µM]
20,Cc1ccc(S(=O)(=O)N2CCC3(CC2)NCCN=C3NCc2ccc(F)cc2)c(C)c1,-23.4%
21,COc1ccc(CNC2=NCCNC23CCN(S(=O)(=O)c2cccs2)CC3)cc1,-8.27% [at 0.35 µM]
22,CCc1ccc(S(=O)(=O)N2CCC3(CC2)NCCN=C3NCc2cccc(OC)c2)cc1,-9.5% [at 0.68 µM]
23,Cc1ccc(S(=O)(=O)N2CCC3(CC2)NCCN=C3NCc2cccc(F)c2)c(C)c1,-19.4% [at 10 µM]
24,CN(C)C(=O)c1ccc(-c2ccc([C@H]3[C@@H](CO)N4C(=O)CN(C(=O)CC5CC5)C[C@@H]34)cc2)cc1,20.3%
25,Cc1cnc(N2C[C@@H](c3ccccc3)[C@@]3(CCNC3=O)C2)nc1,22.8%

row,Compound,max activity
1,Cc1ccc(-n2ncc3c(NCC4CCCO4)ncnc32)c(C)c1 (stereo not given),9.91% [at 0.16 µM]
2,COc1ccc(CNC(=O)CCC2N=C3c4ccccc4N=C(SCc4cc(=O)n5cc(Cl)ccc5n4)N3C2=O)cc1 (stereo not given),-8.86% [at 1.35 µM]
3,CSc1ccc(-c2noc(-c3nnn(Cc4nc(-c5cccc(C)c5)oc4C)c3C)n2)cc1,-16.4% [at 0.16 µM]
4,Cc1ccc(OCC(=O)Nc2cncc(-c3nc4ccccc4o3)c2)cc1,10.2% [at 1.35 µM]
5,Cc1nc(CCNC(=O)[C@H]2CCCN2S(=O)(=O)c2ccc3c(c2)CCCC3)cs1,26.6% [at 0.35 µM]
6,Cc1ccc2c(c1)cc(S(=O)(=O)c1ccccc1)c(=O)n2CC(=O)NCc1ccc2c(c1)OCO2,-10.2% [at 0.68 µM]
7,COCCCNC1=NCCNC12CCN(S(=O)(=O)c1ccc(C)cc1C)CC2,13.7% [at 10 µM]
8,Cc1ccc(S(=O)(=O)N2CCC3(CC2)NCCN=C3NCc2ccccc2C)c(C)c1,-17.1%
9,Cc1cccc(CNC2=NCCNC23CCN(S(=O)(=O)c2ccc(C)c(C)c2)CC3)c1,-21.5%
10,Cc1ccccc1CNC1=NCCNC12CCN(S(=O)(=O)c1cccs1)CC2,21.2% [at 10 µM]
11,O=C(CC1N=C2c3ccccc3N=C(SCc3cc(=O)n4ccccc4n3)N2C1=O)NCc1ccc2c(c1)OCO2 (stereo not given),49.3%
12,Cc1nc(OCC(=O)Nc2ccc(C)c(C)c2)c2ccccc2n1,14.4% [at 0.16 µM]
13,O=C(Nc1ccc(Cl)cc1)N1C[C@H]2[C@@H](c3ccccc31)[C@@H](CO)N2CC1CCCCC1,10.8% [at 10 µM]
14,CSc1cccc(NC(=O)CN2CCC3(CC2)N=C(c2ccc(F)cc2)C(=O)N3)c1,9.26%
15,COc1ccccc1-c1nc(CN2CCc3c(sc4c3CCCC4)C2c2ccccc2)c(C)o1 (stereo not given),10.8% [at 0.038 µM]
16,COc1ccc(CN2CCO[C@H]3[C@H]2CC[C@H]3OCCCn2cccn2)cc1,14.7% [at 5 µM]
17,COc1ccc(CN2C[C@@H]3CN(Cc4cnn(C)c4)C[C@H]3C2=O)cc1,20.7%
18,Cc1nc2c(cnn2-c2ccccc2)c(=O)n1-c1cccc2ccccc12,22.6% [at 10 µM]
19,COc1ccc2c(c1)NC1(CCN(C(=O)c3ccccc3Cl)CC1)c1cccn1-2,-5.12%
20,CCOc1ccc(-c2nc(Cn3c(=O)c4c(C)cc(C)nc4n(-c4ccccc4)c3=O)c(C)o2)cc1,8.31% [at 0.16 µM]
21,O=C(Nc1ccccc1F)N1CCCCN2[C@H](C1)[C@H](c1ccc(/C=C/c3ccccc3)cc1)[C@@H]2CO,35.7% [at 10 µM]
22,COc1ccc(NC(=O)N2CCCCN3[C@@H](CO)[C@H](c4ccc(-c5ccccc5F)cc4)[C@@H]3C2)cc1,20.7% [at 5 µM]
23,CCc1ccc(-n2nnc(C(=O)N3CCC(N4CCCCC4)CC3)c2-c2ccncc2)cc1,6.73% [at 5 µM]
24,Cc1[nH]c2ccccc2c1C(=O)C(=O)NC1CC(=O)N(c2ccc3c(c2)OCCO3)C1 (stereo not given),7.24%
25,Cc1ccc(-c2coc(-c3ccc(NC(=O)COc4ccccc4C)cc3)n2)c(C)c1,-20.2% [at 1.35 µM]

row,Compound,max activity
1,COc1ccc(-c2nc(N(C)C3CCCCC3)c3ccccc3n2)cc1,11.7%
2,COc1ccccc1Nc1nc(-c2ccc(Cl)cc2)nc2ccccc12,-18.5% [at 0.68 µM]
3,Cc1ccsc1C(=O)Nc1ccc(-c2nc(-c3ccccc3)co2)cc1,30.4% [at 0.68 µM]
4,COc1cccc(N(Cc2nc(-c3ccccc3)oc2C)S(=O)(=O)c2ccc(C)cc2)c1,-7.21% [at 1.35 µM]
5,O=C(Cn1c(=O)c(S(=O)(=O)c2ccccc2)cc2ccccc21)NC1CCCC1,9.84% [at 0.35 µM]
6,CCOc1ccccc1-c1nc(CN2CCc3c(sc4c3CCCC4)C2c2ccccc2)c(C)o1 (stereo not given),19.5%
7,CC1=CCC=CC1C(=O)Nc1ccc2c(c1)CCC(=O)N2C (stereo not given),56.7%
8,Cc1ccc(-c2coc(-c3ccc(NC(=O)Nc4ccccc4)cc3)n2)cc1,-15.8%
9,Cc1ccc(-c2coc(-c3ccc(NC(=O)COc4ccc(F)cc4)cc3)n2)c(C)c1,10.4% [at 0.35 µM]
10,COCCCNC1=NCCNC12CCN(S(=O)(=O)c1cc(C)cc(C)c1)CC2,11.6% [at 10 µM]
11,Cc1cc(C)cc(S(=O)(=O)N2CCC3(CC2)NCCN=C3NCc2cccc(F)c2)c1,-38.9%
12,Cc1nc(-c2ccc(F)cc2)sc1-c1ccc(SCc2ccc(Cl)c(Cl)c2)nn1,7.38% [at 2.6 µM]
13,COc1cc(NC(=O)CN2CCC3(CC2)N=C(c2ccc(F)cc2)C(=O)N3)cc(OC)c1,16.7% [at 10 µM]
14,O=C(COc1ccc(Br)cc1)Nc1cncc(-c2nc3ccccc3o2)c1,8.52% [at 0.16 µM]
15,O=S(=O)(c1ccccc1)N1CCCCN2[C@H](C1)[C@H](c1ccc(C#CC3CCCC3)cc1)[C@@H]2CO,27.4% [at 5 µM]
16,COc1cccc(S(=O)(=O)N2CCCCN3[C@H](CO)[C@@H](c4ccc(C#CCC(C)C)cc4)[C@@H]3C2)c1,106%
17,COc1cccc(S(=O)(=O)N2CCCCN3[C@H](C2)[C@@H](c2ccc(C#CCC(C)C)cc2)[C@@H]3CO)c1,100% [at 0.08 µM]
18,COc1cc(C(=O)N2CCC3(CC2)Nc2cc(F)ccc2-n2cccc23)cc(OC)c1OC,5.03% [at 0.68 µM]
19,COc1cccc(NC(=O)Nc2ccc(-c3nc(-c4ccc(C)cc4)co3)cc2)c1,21.2% [at 0.16 µM]
20,Cc1oc(-c2cccc(Cl)c2)nc1CN1CCN(C(=O)Nc2ccccc2C(F)(F)F)CC1,-9.46% [at 2.6 µM]
21,Cc1oc(-c2cccc(Cl)c2)nc1CN1CCN(C(=O)Nc2ccccc2)CC1,-19.4%
22,CCc1ccc(NC(=O)N2CCN(Cc3nc(-c4cccc(Cl)c4)oc3C)CC2)cc1,-13.8%
23,COc1ccc(NC(=O)N2CCN(Cc3nc(-c4cccc(Cl)c4)oc3C)CC2)cc1OC,-22.8%
24,Cc1cccc(NC(=O)N2CCN(Cc3nc(-c4cccc(Cl)c4)oc3C)CC2)c1C,13.9% [at 5 µM]
25,Cc1cc(C)cc(NC(=O)N2CCN(Cc3nc(-c4cccc(Cl)c4)oc3C)CC2)c1,11% [at 1.35 µM]
